KDM5B inh: KDM5B demethylase inhibition. AID 1347165. KDM5B demethylase, FDH-coupled NADH fluorescence (FDH is formaldehyde dehydrogenase). 220,000 compounds, 2.6% hits. Q9UGL1. Potency, µM (highest dose often 57.7 µM), most hits filed as inhibitors; active = well fitted inhibition curve with a large enough effect; note: 0% is about no effect; nearly all actives have a fitted effect of over 70% in size
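Here, H3K4me3 peptide (12.5 µM in substrate mix) is demethylated by KDM5BΔAP, 200 nM final, after 10 min compound exposure. Formaldehyde product is coupled through FDH (0.25 U/mL in mix) to NADH fluorescence; 30-min ΔRFU feeds dose-response curves.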
* marks the source's active call; other numbers are inactive results; i = inactive. This is one part of a sample in which hits are shown more often than they occur. Potency is the fitted concentration of half-maximal effect.

SMILES	KDM5B inh
NC(=O)C1CCN(CC(=O)Nc2ccc(Br)cc2)CC1	i
COc1ccc(OC)c(NC(=O)C2CCCN2C(=O)C23CC4CC(CC(C4)C2)C3)c1 (stereo not given)	i
COc1ccc(CN2CC3(CCN(C(=O)Nc4ccc5c(c4)OCCO5)CC3)C2=O)cc1	i
COc1ccc(NC(=O)COc2ccc(Cl)cc2)c2cccnc12	i
COc1ccc(C)cc1NC(=O)N1CCC(N2CC3CC(C2)[C@H]2CCCC(=O)N2C3)CC1 (stereo not given in full)	i
Cc1cc(C(=O)NCC(=O)NC(C)C)c2ccccc2n1	i
CCc1ccc(C(C)NC(=O)CN(C)Cc2ccc(C)o2)cc1 (stereo not given)	i
COC1CCN(c2ccc(C(=O)N3CCC(N4CCOCC4)CC3)cn2)CC1	i
COc1ccc(-c2noc([C@@H]3CCCN3C(=O)c3ccc(OC)cc3C)n2)cc1	i
Cc1ccc2c(c1)C(Cc1nc3ccccc3c(=O)n1CCCO)C(=O)N2C(C)C (stereo not given)	i
Fc1ccc(CCNc2cc(Cl)nc3ccnn23)cc1	i
CN(C)C(=O)CNC(=O)c1cc2occc2n1Cc1ccc(Cl)cc1	i
CCN1CCN(C(=O)c2cc3ccc(OC)cc3[nH]2)CC1	i
COc1ccc(C(C)NC(=O)c2cc3c(N4CCSCC4)nc(C)cn3n2)cc1OC (stereo not given)	6.3µM*
O=C(c1ccc(Br)o1)N1CCN(C2CCN(Cc3ccccn3)C2=O)CC1 (stereo not given)	i
O=C(c1ccco1)N1CCN(C(=O)c2cc3c(s2)CN(C2CC2)C3)CC1	i
CC(O)C(NC(=O)c1cc(Cl)ccc1F)C(=O)O (stereo not given)	i
COc1ccc(OC)c([S+](=O)([O-])c2nnn3c2nc(NCc2ccc(F)cc2)c2ccccc23)c1	i
O=C(Nc1ccc(Cl)cc1)c1nc2c(o1)CCN(Cc1ccncc1)CC2	i
Cc1cc(NC(=O)c2ccccc2C(F)(F)F)ccc1N1CCN(C)CC1	i
Cc1noc([C@H]2CCN(Cc3scnc3C)C[C@H]2NC(=O)C2CC2)n1	i
O=C1Nc2ccc(-c3ccccc3F)cc2C(=O)N2C[C@H](O)C[C@@H]12	i
O=C(c1cccc(Cl)c1)N1CCN(c2cc(-c3ccc(Cl)cc3)[nH]n2)CC1	i
COc1cc(-c2cnc3ccccc3c2)cc2c1OCCNC2	i
Brc1ccc(-c2noc(-c3ccc(Br)o3)n2)o1	i
SMILES	KDM5B inh
Cc1nc(-c2cccc(Cl)c2)n(CC(=O)Nc2ccc(F)cc2)c(=O)c1CCO	i
Cc1cccc(NC(=O)c2ccc3ccccc3n2)c1	i
CC(c1cccs1)N(C)CC(O)COc1ccc(-c2ccccc2)cc1 (stereo not given)	i
Cc1ccccc1NC(=O)N1CCC(N2CCCC(C(=O)N3CCCC3)C2)CC1 (stereo not given)	22µM*
O=C(Nc1ccccc1O)c1cc(=O)[nH]c2ccccc12	i
CC(C)CCn1cnc2c1c(=O)n(Cc1ccccc1C#N)c(=O)n2Cc1ccccc1	i
Cc1ccc2c(C(=O)N3CCOCC3)cc(NC(=O)C3CCC3)cc2n1	22µM*
O=C(O)C1=CC(/C=C/c2ccccc2)n2ncc(C(=O)Nc3ccc(F)cc3)c2N1 (stereo not given)	i
CCc1cccc(NC(=O)c2ncoc2-c2cccs2)c1	i
CCCc1noc(-c2ccn3c(CNC(=O)c4cc(F)ccc4F)nnc3c2)n1	32µM*
N#Cc1cccnc1N1CCN(Cc2ccc(F)c(F)c2)C(CCO)C1 (stereo not given)	13µM*
CCCCNC(=O)c1cccc(NC(=O)Nc2ccccc2)c1	i
Cc1cc(C(=O)NC(C)CCc2ccccc2)cs1 (stereo not given)	i
COc1ccc(F)cc1C(=O)NCc1cc2n(n1)CCN(C(=O)N(C)C)C2	i
COc1ccc(NS(=O)(=O)c2cc(-c3n[nH]c(=O)c4ccccc34)ccc2C)cc1	i
COc1cccc(C(=O)NC2CCN(c3cc(C(F)(F)F)ncn3)CC2)c1	i
CC(NCCC(=O)N1CCN(c2ncccn2)CC1)c1ccc(Cl)cc1Cl (stereo not given)	i
COc1ccc2[nH]c(C(=O)NCC(=O)N3CCCCCCNC(=O)CC3c3ccccc3)cc2c1 (stereo not given)	16µM*
CCN1C(=O)N/C(=C/c2cn(CC(=O)Nc3ccc(C)cc3)c3ccccc23)C1=O	i
CC(=O)N1CCC(C(=O)N2CCC3(CC2)NC(=O)N(c2ccc(F)cc2)N3)CC1	i
O=C(CCn1nc(-c2ccc(Cl)cc2)c2ccccc2c1=O)N1CCOCC1	i
O=C1NCCCCCCN(Cc2cccc(OC(F)(F)F)c2)[C@H]2CCC[C@@H]12	5.6µM*
COc1ccc(C(C)=O)cc1COC(=O)C1(c2cccc(F)c2)CCCC1	i
COc1ccc2[nH]c3c(c2c1)CCNC31CCN(C(=O)c2cccs2)CC1	i
Cc1ccccc1-c1cc(-c2ccc(=O)[nH]c2)c2cncn2c1	35µM*
SMILES	KDM5B inh
O=C(NC1CCN(c2cnn(Cc3ccccc3)c(=O)c2)CC1)c1ccoc1	i
CCOCCCNC(=O)N1Cc2ccccc2OC2(CCN(C)CC2)C1	i
NC(=O)c1noc2c1CN(c1cc(-c3ccccc3)nc3ccnn13)CC2	25µM*
c1cc(-c2cc3c(ccn3Cc3ccncc3)c(N3CCOCC3)n2)c2cn[nH]c2c1	20µM*
O=C(NCCN1CCC(Cc2ccccc2)CC1)C1(CCO)CC12CCOCC2 (stereo not given)	i
O=C(NCCc1ccccn1)c1ccc(I)cc1	i
CN(C)C[C@@H]1CN(Cc2ccccc2)C[C@H]1NC(=O)c1c(F)cccc1F	i
Cc1cccc(CNC(=O)c2cc3n(n2)CC(c2ccc(Cl)cc2)OC3)c1 (stereo not given)	i
Cc1ccc(-n2nc(C)c([C@@H]3C=C[C@@H](NCc4ccc(N(C)C)cc4)C3)c2C)cc1Cl	40µM*
COc1ccc(CNC(=O)C2CC(=O)N(c3n[nH]c4cccc(F)c34)C2)cc1 (stereo not given)	i
COc1cccc(-c2ccccc2NC(=O)C2CCN(Cc3cc(OC)ccc3O)CC2)c1	16µM*
CCCCOCCCNC(=O)Cn1cnc2c1c(=O)n(C)c(=O)n2C	i
C/C(CCc1ccc(O)cc1)=N\NC(N)=S	i
CCC(=O)N1CCCC(Cc2nc(C3CCOCC3)no2)C1 (stereo not given)	i
CN(C(=O)c1ccc2c(c1)NC(C)(CNCc1ccccc1)CO2)c1ccccc1 (stereo not given)	i
O=C(Nc1ccc2oc(=O)ccc2c1)c1ccc(OC(F)F)cc1	i
CCOC(=O)N1CCC(NC(=O)c2cnn3c(C)c(Cc4cc(C)ccc4C)c(C)nc23)CC1	i
Cc1noc(-c2ccc3c(c2)OCO3)c1C(=O)NCCc1cccc(Cl)c1	28µM*
CN(C)C[C@@H]1CN(C)C[C@H]1NC(=O)c1nn(C)c2ccccc12	32µM*
O=C(CN1CCN(C(=O)c2cccnc2OCC(F)(F)F)CC1)Nc1ccccc1Cl	i
Cc1ccc(NC(=O)c2c3c(nc4ccccc24)CCCC3)cc1Cl	i
CCC(=O)Nc1cc(C(=O)NCC(C)C)c2ccc(C)nc2c1	22µM*
Cc1ccc(NC(=O)c2cc(=O)c3ccc(C)c(C)c3o2)cc1C	i
CC(NC(=O)C1(c2ccccc2)CC1)C12CC3CC(CC(C3)C1)C2 (stereo not given)	i
CC(=O)c1c[nH]c(C(=O)NC(C)c2ccccc2F)c1 (stereo not given)	i
SMILES	KDM5B inh
CC(C)c1ccc(-n2ccc3nc(N4CCCC4)ncc3c2=O)cc1	i
Cc1nc(CNC(=O)c2cccc(S(=O)(=O)N3CCOCC3)c2)cs1	i
CCOc1cccc(-c2noc(-c3nnn4c3COC(c3ccc(OC)cc3)C4)n2)c1 (stereo not given)	18µM*
CN(C)C(CNC(=O)C1CCC(C(C)(C)C)CC1)c1ccsc1 (stereo not given)	i
CN1CCC(Oc2nccnc2N2CCOCC2)C1 (stereo not given)	i
COc1cc(C)c(S(=O)(=O)Nc2ccc(Nc3cc(N4CCCC4)nc(C)n3)cc2)cc1C	i
